Measured values taken from PubChem BioAssay AID1053127 (Broad Institute, 2014).
Potency and affinity values are given separately.

Experiment: CTGF mRNA reduction under YAP1 overexpression, dose response, mechanism study for YAP1 pathway inhibitor project, DLD1 cells, RT-qPCR, cherry-pick (AID 1053127)
Conditions: DLD1 YAP1-overexpressing, 24 h; series mostly up to 26 µM; CTGF fold change (delta-delta-Ct), lower = inhibition: at the top concentration;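 active = compounds whose fitted curve of lowered CTGF expression reaches half effect within a set concentration limit; inconclusive = flat moderate drop in CTGF, or unreliable curve fit; inactive = the rest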

CTGF fold change (delta-delta-Ct), lower = inhibition, inactive:
C[C@H]1CC=CC[C@@H](c2ccc(F)cc2)NC(=O)[C@H](Cc2ccccc2)N(C)C(=O)c2ccccc2O1 (mixture of isomers) 0.62 unspecified
CN1C(=O)c2cc(NS(=O)(=O)c3ccccc3F)ccc2OC[C@@H]2O[C@@H](CC(=O)NC3Cc4ccccc4C3)CC[C@@H]21 1.29 unspecified
COc1ccc2c3c(n(C)c2c1)[C@H](CO)N(S(C)(=O)=O)CC31CCN(C(=O)Nc2cccc(F)c2)CC1 1.04 unspecified
COc1ccccc1NC(=O)N1CCCCN2[C@@H](CO)[C@H](c3ccc(-c4cccc(C#N)c4)cc3)[C@@H]2C1 1.01 unspecified
C[C@H](CO)N1C[C@H](C)[C@H](CN(C)Cc2ccc(Oc3ccccc3)cc2)OCc2ccccc2-c2ccccc2C1=O 1.45 unspecified [at 23.5 µM]
C[C@@H]1CN([C@H](C)CO)C(=O)CCCn2nncc2CO[C@@H]1CN(C)C(=O)c1cc(-c2ccccc2)on1 0.649 unspecified
C[C@H]1CN([C@@H](C)CO)C(=O)c2cc(C#Cc3ccccc3)cnc2O[C@H]1CN(C)C(=O)c1ccccc1 0.867 unspecified
N#C[C@@H]1[C@H](c2ccc(-c3cccc(F)c3)cc2)[C@H](CO)N1C(=O)NC1CCCC1 1.04 unspecified
O=C(CC1CC1)N1CC(=O)N2[C@@H](CO)[C@H](c3ccc(/C=C/c4ccccc4)cc3)[C@@H]2C1 1.06 unspecified
O=S(=O)(Cc1ccccc1)N1CC2(C1)[C@H](c1ccccc1)[C@H](CO)N2CC1CCCC1 0.631 unspecified
COc1ccc([C@H]2C/C=C\C[C@@H](c3ccc4c(c3)OCO4)NC(=O)[C@@H](c3ccccc3)CC(=O)N2)c(OC)c1 2.27 unspecified
O=C(c1cccc(F)c1)N1CCCCN2[C@H](CO)[C@H](c3ccc(C#CC4(O)CCCC4)cc3)[C@@H]2C1 0.87 unspecified
COc1cccc(C#Cc2ccc3c(c2)O[C@@H](CN(C)C(=O)CN2CCOCC2)[C@@H](C)CN([C@@H](C)CO)S3(=O)=O)c1 1.36 unspecified
C[C@@H]1CC=CC[C@@H](c2cccc(Cl)c2)NC(=O)[C@H](Cc2ccccc2)N(C)C(=O)c2ccccc2O1 (mixture of isomers) 0.763 unspecified
C[C@@H]1CN([C@H](C)CO)C(=O)c2c(c3ccccc3n2C)-c2ccccc2CO[C@@H]1CN(C)Cc1cccc(C(F)(F)F)c1 0.675 unspecified [at 23.5 µM]
CO[C@H]1CN(C)C(=O)c2cc(NC(=O)Nc3ccccc3F)ccc2OC[C@H](C)N(CCC(F)(F)F)C[C@@H]1C 1.03 unspecified
O=C(CC1CC1)N1CC(=O)N2[C@H](CO)[C@@H](c3ccc(C#Cc4cccc(F)c4)cc3)[C@H]2C1 0.887 unspecified
O=C([C@H]1[C@H](CO)[C@H]2Cn3c(ccc(-c4ccc(F)cc4)c3=O)[C@H]2N1Cc1cocn1)N1CCCCC1 0.918 unspecified
Cc1cccc(-c2ccc([C@@H]3[C@@H](CO)N4CCCCN(S(=O)(=O)c5ccccc5F)C[C@@H]34)cc2)c1 0.962 unspecified
C[C@@H]1CN([C@H](C)CO)C(=O)CCCn2nncc2CO[C@@H]1CN(C)Cc1cccc(C(F)(F)F)c1 1.12 unspecified
CCc1nc(N2[C@H](CO)[C@@H](c3ccccc3-c3ccc(F)cc3)[C@@H]2C#N)sc1C 0.697 unspecified
C[C@H]1CN([C@@H](C)CO)S(=O)(=O)c2ccc(-c3cncnc3)cc2O[C@@H]1CN(C)C(=O)NC1CCCC1 0.826 unspecified
Cc1ccc(S(=O)(=O)Nc2ccc3c(c2)C(=O)N([C@H](C)CO)C[C@@H](C)[C@H](CN(C)S(=O)(=O)c2cccs2)OCCCC[C@@H](C)O3)cc1 1.68 unspecified
CO[C@@H]1CN(C)C(=O)c2cc(NS(=O)(=O)c3ccccc3C)ccc2OC[C@@H](C)N(S(=O)(=O)c2ccccc2)C[C@H]1C 1 unspecified
C[C@@H]1CN([C@H](C)CO)C(=O)c2cccc(NC(=O)c3nc4ccccc4s3)c2O[C@H]1CN(C)C(=O)Nc1ccc2c(c1)OCO2 0.577 unspecified [at 23.5 µM]
C[C@@H]1CN([C@@H](C)CO)C(=O)c2ccccc2-c2ccccc2CO[C@H]1CN(C)C(=O)Nc1ccc(-c2ccccc2)cc1 0.561 unspecified
C[C@@H]1CN([C@H](C)CO)S(=O)(=O)c2ccc(C#Cc3cccc(F)c3)cc2O[C@@H]1CN(C)S(=O)(=O)c1cn(C)cn1 0.498 unspecified
O=C(Nc1ccc2c(c1)[C@H]1C[C@@H](CC(=O)N3CCc4ccccc4C3)O[C@H](CO)[C@H]1O2)c1ccc2c(c1)OCO2 0.876 unspecified
C[C@H](O)C#Cc1ccc([C@H]2[C@@H](CO)N3CCCCN(C(=O)c4ccc5c(c4)OCO5)C[C@@H]23)cc1 0.952 unspecified [at 23.5 µM]
COCC(=O)N1CC[C@@H]2[C@H](CO)Nc3ccc(C#Cc4ccc(F)cc4)cc3[C@@H]21 0.882 unspecified
CNC[C@H]1Oc2c(NC(=O)Nc3cccc4ccccc34)cccc2C(=O)N([C@H](C)CO)C[C@@H]1C 0.844 unspecified
CN(C)C(=O)c1ccc(-c2cccc(-c3nc(C(=O)NCc4ccccc4)cc4c3[C@@H](CCO)N([S@](=O)C(C)(C)C)C4)c2)cc1 1.52 unspecified
C[C@@H]1CN([C@@H](C)CO)C(=O)Cc2cc(NC(=O)C3CCCCC3)ccc2O[C@@H]1CN(C)Cc1ccc(Cl)c(Cl)c1 1.43 unspecified [at 23.5 µM]
C[C@@H]1CN([C@@H](C)CO)C(=O)c2ccccc2-c2ccccc2CO[C@@H]1CN(C)S(=O)(=O)c1cn(C)cn1 1.32 unspecified
C[C@@H]1CN([C@H](C)CO)C(=O)c2ccccc2-c2ccccc2CO[C@@H]1CN(C)Cc1ccccc1C(F)(F)F 0.88 unspecified
C[C@@H]1CN([C@@H](C)CO)C(=O)c2cccc(NC(=O)c3nc4ccccc4s3)c2O[C@H]1CN(C)C(=O)Nc1ccc2c(c1)OCO2 0.834 unspecified
Cc1ccc(S(=O)(=O)N[C@H]2C=C[C@H](CC(=O)NCc3ccc(Cl)c(Cl)c3)O[C@H]2CO)cc1 0.997 unspecified
CO[C@@H](CN(C)S(=O)(=O)c1ccc(C)cc1)[C@@H](C)CN([C@H](C)CO)S(=O)(=O)c1cccc(Cl)c1 0.886 unspecified
O=C(Nc1ccccc1)[C@@H]1[C@@H](CO)[C@@H]2Cn3c(cccc3=O)[C@H]1N2C(=O)c1ccc(F)cc1 0.808 unspecified
CCC(=O)N1Cc2cc(C(=O)NCc3cccc(F)c3)nc(-c3cccc(C4=CCCC4)c3)c2[C@H]1CCO 1 unspecified
